# Experimental data as given in PubChem BioAssay (NCATS).
# Records with an inconclusive call do not appear. Where a call stands in place of a potency, no number is given. A number with no mark means an inactive call. The source made the active and inactive calls. The call rests on the fitted dose curve; in most records, active means well fitted inhibition curve with a large enough effect; inconclusive means small, poorly fitted or top-dose-only effect; inactive means flat fitted curve, though single readings scatter.
# Columns and labels:
# [1] = test system: PC26; test: qHTS profiling for inhibitors of Plasmodium falciparum proliferation (AID 504749); settings: P. falciparum in erythrocytes, SYBR Green DNA, 72 h; series mostly up to 28.7 µM
# In short: (§1)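 In a 72 h erythrocytic culture (37 C, humidified, 5% CO2) at 2.5% hematocrit and 0.3% starting parasitemia, compounds were tested; SYBR Green I in detergent lysis buffer stained parasite DNA overnight.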
# [2] = test system: PC49; test: as above; settings: P. falciparum in erythrocytes, SYBR Green DNA, 72 h; series mostly up to 28.7 µM
# In short: as §1
# [3] = test system: SC27B; test: as above; settings: P. falciparum in erythrocytes, SYBR Green DNA, 72 h; series mostly up to 28.7 µM
# In short: as §1
# [4] = test system: TAB109; test: as above; settings: P. falciparum in erythrocytes, SYBR Green DNA, 72 h; series mostly up to 28.7 µM
# In short: as §1
# [5] = test system: TAB113; test: as above; settings: P. falciparum in erythrocytes, SYBR Green DNA, 72 h; series mostly up to 28.7 µM
# In short: as §1
# [6] = test system: CRL-7250; test: Cytotoxic Profiling of Annotated Libraries Using Quantitative High-Throughput Screening (AID 1296008); settings: Five cell lines viability, CellTiter-Glo ATP luminescence, 48-72 h; max response: active compounds read low; further: potency means the concentration at half of the fitted maximal effect
# In short: (§2)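 Cytotoxicity was measured as CellTiter-Glo ATP luminescence, read after 10 min at room temperature. Compound treatment of the cells lasted 48 or 72 hr at 37 degrees Celsius in a qHTS format.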
# [7] = test system: HEK293; test: as above; settings: Five cell lines viability, CellTiter-Glo ATP luminescence, 48-72 h; max response: active compounds read low
# In short: as §2
# [8] = test system: HaCat; test: as above; settings: Five cell lines viability, CellTiter-Glo ATP luminescence, 48-72 h; max response: active compounds read low
# In short: as §2
# [9] = test system: TAB165; test: qHTS profiling for inhibitors of Plasmodium falciparum proliferation (AID 504749); settings: P. falciparum in erythrocytes, SYBR Green DNA, 72 h; series mostly up to 28.7 µM
# In short: as §1
# [10] = test system: W2; test: as above; settings: P. falciparum in erythrocytes, SYBR Green DNA, 72 h; series mostly up to 28.7 µM
# In short: as §1
# Further: nearly all actives have a fitted effect of over 60% in size.
compound,measurement,setting,value
CN(C)CCC[C@@]1(c2ccc(F)cc2)OCc2cc(C#N)ccc21,Potency,[1],inactive
same,Potency,[2],inactive
same,Potency,[3],inactive
same,Potency,[4],inactive
same,Potency,[5],inactive
same,max response,[6],-3.32%
same,max response,[7],-9.91%
same,max response,[8],-13.9%
CC(C(=O)O)c1cccc(Oc2ccccc2)c1 (stereo not drawn),max response,[6],-6.67%
same,max response,[7],-4.21%
same,max response,[8],-15.2%
CN(C)CCOC(=O)C(c1ccccc1)C1(O)CCCC1 (stereo not drawn),max response,[6],-17.7%
same,outcome,[7],inactive
same,outcome,[8],inactive
N[C@H](C(=O)O)[C@@H](O)c1ccc(O)c(O)c1,outcome,[6],inactive
same,max response,[7],-0.734%
same,max response,[8],1.85%
Cc1cn([C@H]2C[C@H](F)[C@@H](CO)O2)c(=O)[nH]c1=O,outcome,[6],inactive
same,max response,[7],0.5%
same,outcome,[8],inactive
CC(C)n1c(/C=C/[C@@H](O)C[C@@H](O)CC(=O)O)c(-c2ccc(F)cc2)c2ccccc21,Potency,[6],1.5 µM (active)
same,Potency,[7],16.8 µM (active)
C=C1c2cccc(O)c2C(O)=C2C(=O)[C@]3(O)C(O)=C(C(N)=O)C(=O)[C@@H](N(C)C)[C@@H]3[C@@H](O)[C@H]12,outcome,[6],inactive
same,max response,[7],-1.35%
same,max response,[8],-8.16%
CCC1NC(=O)c2cc(S(N)(=O)=O)c(Cl)cc2N1 (stereo not drawn),max response,[6],-0.729%
same,max response,[7],-0.132%
same,max response,[8],-3.39%
O=S(=O)(O)c1ccc(O)cc1,Potency,[1],inactive
same,Potency,[2],inactive
same,Potency,[3],inactive
same,Potency,[4],inactive
same,Potency,[5],inactive
same,Potency,[9],inactive
same,Potency,[10],inactive
same,max response,[6],-8.14%
same,max response,[7],2.28%
same,max response,[8],-3.34%
CC1=C(C(=O)O)N2C(=O)[C@@H](NC(=O)[C@H](N)c3ccccc3)[C@H]2SC1,Potency,[1],inactive
same,Potency,[2],inactive
same,Potency,[3],inactive
same,Potency,[4],inactive
same,Potency,[5],inactive
same,Potency,[9],inactive
same,Potency,[10],inactive
same,max response,[6],-2.3%
same,max response,[7],-2.48%
same,max response,[8],2.08%
O=C(O)Cc1csc(-c2ccc(Cl)cc2)n1,Potency,[1],inactive
same,Potency,[2],inactive
same,Potency,[3],inactive
same,Potency,[4],inactive
same,Potency,[5],inactive
same,Potency,[9],inactive
same,Potency,[10],inactive
same,max response,[6],-17.8%
same,max response,[7],-0.458%
same,max response,[8],-16.3%
CC(=O)Nc1ncc([N+](=O)[O-])s1,Potency,[1],inactive
same,Potency,[2],inactive
same,Potency,[3],inactive
same,Potency,[4],inactive
same,Potency,[5],inactive
same,Potency,[9],inactive
same,Potency,[10],inactive
same,max response,[6],2.19%
same,max response,[7],0.687%
same,max response,[8],4.2%
OCc1ccccn1,Potency,[1],inactive
same,Potency,[2],inactive
same,Potency,[3],inactive
same,Potency,[4],inactive
same,Potency,[5],inactive
same,Potency,[9],inactive
same,Potency,[10],inactive
same,max response,[6],-1.84%
same,max response,[7],-1.39%
same,outcome,[8],inactive
CNCCc1ccccn1,Potency,[1],inactive
same,Potency,[2],inactive
same,Potency,[3],inactive
same,Potency,[4],inactive
same,Potency,[5],inactive
same,Potency,[9],inactive
same,Potency,[10],inactive
same,outcome,[6],inactive
same,max response,[7],-1.02%
same,max response,[8],-8.27%
C#C[C@]1(O)CC[C@H]2[C@@H]3CCc4cc(OC)ccc4[C@H]3CC[C@@]21C,Potency,[1],inactive
same,Potency,[2],inactive
same,Potency,[3],inactive
same,Potency,[4],inactive
same,Potency,[5],inactive
same,Potency,[9],inactive
same,Potency,[10],inactive
same,max response,[6],-13.3%
same,max response,[7],-6.93%
same,max response,[8],-21.7%
Cc1cc(NS(=O)(=O)c2ccc(N)cc2)nc(C)n1,Potency,[1],inactive
same,Potency,[2],inactive
same,Potency,[3],inactive
same,Potency,[4],inactive
same,Potency,[5],inactive
same,Potency,[9],inactive
same,Potency,[10],inactive
same,max response,[6],-3.14%
same,max response,[7],-0.689%
same,outcome,[8],inactive
Cc1ccccc1OCC(O)CO (stereo not drawn),Potency,[1],inactive
same,Potency,[2],inactive
same,Potency,[3],inactive
same,Potency,[4],inactive
same,Potency,[5],inactive
same,Potency,[9],inactive
same,Potency,[10],inactive
same,outcome,[6],inactive
same,max response,[7],-6.66%
same,max response,[8],0.0907%
